About 2,000 (36%) of roughly 5,500 compounds were called active. Inconclusive results (about 18%) are left out. Rule as the data show it: active = normalized growth mostly below about 0.91 (no sharp cut-off); inconclusive = no clear call, values can overlap the other calls; inactive = mostly above about 0.92. Some of the results follow.
Test: chemical genetic growth profiling, strain panel (AID 1159580);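 also: tested at 20 µM; growth read once vehicle control cultures reached saturation at 30 °C; 1 = growth at the plate median or of vehicle wells; lower values mean less growth of the strain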
Details: S. cerevisiae deletion strains, growth OD

Measured: normalized growth

CCC(CCC(C)C1CCC2C3CC=C4C[C@@H](OC(C)=O)CC[C@]4(C)C3CC[C@]12C)C(C)C (stereo partly drawn)
inactive: locus YBR021W, strain FUR4, hits give low values 0.996 | locus YBR229C, strain ROT2, hits give low values 0.99 | locus YCL029C, strain bik1, hits give low values 0.996 | locus YDL035C, strain GPR1, hits give low values 1.04 | locus YDL074C, strain BRE1, hits give low values 1.07 | locus YDL101C, strain DUN1, hits give low values 0.979 | locus YDL134C, strain PPH21, hits give low values 1.01 | locus YDL185W, strain tfp1, hits give low values 0.974 | locus YDL192W, strain arf1, hits give low values 1 | locus YDR101C, strain arx1, hits give low values 1.02 | locus YDR162C, strain NBP2, hits give low values 1 | locus YDR318W, strain mcm21, hits give low values 0.976 | locus YDR388W, hits give low values 0.963 | locus YDR502C, strain sam2, hits give low values 0.968 | locus YEL061C, strain CIN8, hits give low values 1 | locus YER110C, hits give low values 0.968 | locus YER155C, strain BEM2, hits give low values 0.981 | locus YER167W, strain BCK2, hits give low values 1.01 | locus YGL078C, strain dbp3, hits give low values 0.964 | locus YGL086W, strain mad1, hits give low values 0.992 | locus YGL248W, strain PDE1, hits give low values 0.982 | locus YGR078C, strain PAC10, hits give low values 0.989 | locus YGR135W, strain pre9, hits give low values 0.945 | locus YGR252W, strain gcn5, hits give low values 0.941 | locus YHR030C, strain SLT2, hits give low values 0.991 | locus YHR079C, strain IRE1 (second series), hits give low values 0.977 | locus YHR094C, strain hxt1, hits give low values 0.976 | locus YHR129C, strain ARP1, hits give low values 0.998 | locus YHR200W, strain rpn10, hits give low values 0.975 | locus YIL066C, strain RNR3, hits give low values 1.02 | locus YIL073C, strain SPO22, hits give low values 1.01 | locus YIL125W, strain kgd1, hits give low values 0.987 | locus YIR030C, strain dcg1, hits give low values 0.968 | locus YJL095W, strain BCK1, hits give low values 0.991 | locus YJL134W, strain LCB3, hits give low values 0.991 | locus YJL168C, strain set2, hits give low values 0.96 | locus YJL187C, strain SWE1 (second series), hits give low values 0.979 | locus YJR043C, strain POL32, hits give low values 1.05 | locus YKL009W, strain mrt4, hits give low values 1.03 | locus YKL068W, hits give low values 0.987 | locus YKL085W, strain MDH1 (second series), hits give low values 0.989 | locus YKL085W, strain MDH1, hits give low values 0.989 | locus YKL190W, strain CNB1, hits give low values 1 | locus YKR001C, strain vps1, hits give low values 0.995 | locus YLR039C, strain RIC1, hits give low values 1.07 | locus YLR058C, strain SHM2, hits give low values 1 | locus YLR102C, strain apc9, hits give low values 0.978 | locus YLR262C, strain YPT6, hits give low values 1.08 | locus YLR268W, strain sec22, hits give low values 1.02 | locus YLR330W, strain CHS5, hits give low values 0.993 | locus YLR342W, strain FKS1 (second series), hits give low values 1.09 | locus YLR371W, strain rom2, hits give low values 0.993 | locus YLR418C, strain cdc73, hits give low values 0.959 | locus YML016C, strain PPZ1, hits give low values 1.01 | locus YML032C, strain rad52, hits give low values 1.01 | locus YML124C, strain tub3, hits give low values 0.98 | locus YMR078C, strain ctf18, hits give low values 0.962 | locus YMR223W, strain ubp8, hits give low values 0.992 | locus YMR307W, strain GAS1, hits give low values 1.06 | locus YNL067W, strain RPL9B, hits give low values 0.974 | locus YNL128W, strain TEP1, hits give low values 1.01 | locus YNL233W, strain BNI4, hits give low values 0.98 | locus YNL250W, strain rad50, hits give low values 0.947 | locus YNL271C, strain bni1, hits give low values 0.957 | locus YNL298W, strain CLA4, hits give low values 0.997 | locus YNL307C, strain MCK1, hits give low values 0.975 | locus YNR052C, strain pop2, hits give low values 0.961 | locus YOL006C, strain TOP1, hits give low values 1.2 | locus YOL012C, strain htz1 1.41 | locus YOL147C, strain pex11, hits give low values 0.989 | locus YOR061W, strain CKA2, hits give low values 1.01 | locus YOR069W, strain VPS5, hits give low values 0.99 | locus YOR136W, strain idh2, hits give low values 0.975 | locus YOR144C, strain elg1, hits give low values 0.97 | locus YOR184W, strain ser1, hits give low values 1.04 | locus YOR316C, strain cot1, hits give low values 0.978 | locus YPL055C, strain LGE1, hits give low values 1.03 | locus YPL241C, strain CIN2, hits give low values 0.984 | locus YPR119W, strain clb2, hits give low values 0.971 | locus YPR141C, strain kar3, hits give low values 0.975 | locus YPR163C, strain tif3, hits give low values 0.982 | locus YPR167C, strain met16, hits give low values 0.967 | strain wtn01, hits give low values 1.01

— PubChem BioAssay AID1159580 (chemical genetic matrix, 2015)
